An excerpt weighted towards active compounds, which were near 4.6% of everything screened.
Mdm2 MdmX PPI: human Mdm2/MdmX binding inhibition | O15151+Q00987 | SaOS-2 split-luciferase Mdm2/MdmX complementation, luminescence | inhibition, % at 8 µM | actives 3% (n = 330,000) | AID 485346;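 active means inhibition of at least 50% at 8 µM in the primary screen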
ABHD5-PLIN5 inh: ABHD5-PLIN5 protein interaction inhibition; Q00G26+Q8WTS1; Split G. princeps luciferase complementation, luminescence, 4 h; inhibition, % at 4 µM; actives 0.78% (n = 360,000);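 active means inhibition above the mean inhibition across every tested compound plus 3 SD, cut at about 22% in these data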
Target sequence (Q00G26 whole entry, looked up): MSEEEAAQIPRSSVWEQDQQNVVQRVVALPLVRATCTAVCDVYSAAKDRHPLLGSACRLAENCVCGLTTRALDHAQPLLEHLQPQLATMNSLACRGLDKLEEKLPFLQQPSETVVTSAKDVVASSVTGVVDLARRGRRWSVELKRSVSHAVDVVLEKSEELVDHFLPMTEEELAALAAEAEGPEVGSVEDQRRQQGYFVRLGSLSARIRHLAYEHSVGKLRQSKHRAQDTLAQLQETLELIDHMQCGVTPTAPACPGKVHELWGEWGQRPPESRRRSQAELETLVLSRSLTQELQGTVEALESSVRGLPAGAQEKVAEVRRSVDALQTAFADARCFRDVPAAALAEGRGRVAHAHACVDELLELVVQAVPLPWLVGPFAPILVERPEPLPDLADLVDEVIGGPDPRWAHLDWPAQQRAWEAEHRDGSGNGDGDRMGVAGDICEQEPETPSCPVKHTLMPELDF
Target sequence (Q8WTS1 whole entry, looked up): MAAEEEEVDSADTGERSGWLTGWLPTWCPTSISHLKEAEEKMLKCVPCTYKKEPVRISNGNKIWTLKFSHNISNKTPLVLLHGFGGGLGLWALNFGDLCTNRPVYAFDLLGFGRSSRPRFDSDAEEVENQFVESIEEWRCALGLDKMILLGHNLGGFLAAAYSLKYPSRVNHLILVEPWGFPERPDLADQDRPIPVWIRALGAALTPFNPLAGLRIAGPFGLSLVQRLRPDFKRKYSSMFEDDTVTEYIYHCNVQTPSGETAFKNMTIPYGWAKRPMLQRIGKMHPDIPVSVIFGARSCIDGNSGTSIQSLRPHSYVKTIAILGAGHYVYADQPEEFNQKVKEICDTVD
CF NFkB block: blocks PAF-induced NF-kB reporter in cystic fibrosis cells; KKLEB NF-kB-GFP reporter, GFP fluorescence overnight; inhibition, % at 5 µM; actives 0.86% (n = 360,000);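 active means at least 50% inhibition at 5 µM, scaled per plate between neutral and stimulator controls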;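 further: PAF is a Pseudomonas aeruginosa culture filtrate used as stimulus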
Peg3 prom inh: Peg3 promoter activity inhibition; actives 1.7% (n = 360,000); HeLa PEG-Prom luciferase reporter, luminescence, overnight; inhibition, % at 20 µM;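 active means inhibition of at least 50% at 20 µM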
HIF-2a inh: blocks HIF-2a reporter activity. 786-0 RCC cells HIF-2a reporter, luciferase luminescence, overnight. inhibition, % at 18.8 µM. actives 0.72% (n = 360,000). AID 624352;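 active means inhibition of the luminescence signal of 40% or more relative to plate controls, in a single-dose primary screen at 18.75 µM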
KKLEB tox: reduces viability of KKLEB cystic fibrosis airway cells. activity change (cytotoxicity), % at 5 µM. AID 602141. actives 0.36% (n = 360,000). KKLEB CF airway cells viability, ATPlite luminescence, overnight; stronger effect = lower value; cells stimulated with P. aeruginosa culture filtrate;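 active means corrected activity change at or below -50% at 5 µM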
Mdm2 MdmX conf: human Mdm2/MdmX binding inhibition, confirmed | luminescent assay | shares compounds with Mdm2 MdmX PPI | inhibition, % at 8 µM | actives 55% (n = 10,000); in the data active means inhibition above about 40%
Full FLuc ctr: inhibits full-length luciferase, flagging false Mdm2/MdmX hits; shares compounds with Mdm2 MdmX PPI; AID 504607; actives 77% (n = 6,200); inhibition, % at 8 µM; SaOS-2 full-length luciferase counterscreen, luminescence;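 active means mean inhibition at 8 µM reaching about 37%, which flags the compound as non-specific, limit read from the data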;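 further: p53-null SaOS-2 cells with luciferase driven by a doxycycline-inducible promoter; compound on cells about two nights before reading with doxycycline added after day one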
Hits are given with their value; – = inactive; · = not tested or not shown.

SMILES	Mdm2 MdmX PPI	ABHD5-PLIN5 inh	CF NFkB block	Peg3 prom inh	HIF-2a inh	KKLEB tox	Mdm2 MdmX conf	others
COc1cc(C(=O)Oc2ccccc2/C=N/NC(=O)c2ccc(C)c(Cl)c2)cc(OC)c1OC	57.6	–	–	–	–	–	–
Cc1ccc(C(=O)O/N=C(\N)c2ccccn2)c(Cl)c1	96	–	–	103	73	-72	89	Full FLuc ctr=–
O=C1NC(Cc2ccccc2)c2nc3ccc(Cl)cc3c(=O)n2-c2ncccc21 (configuration not stated)	·	–	–	–	–	–	·
Cc1[nH]n2c(=O)cc(-c3ccc([N+](=O)[O-])cc3)nc2c1-c1ccccc1	66	–	–	58	–	–	66	Full FLuc ctr=39
CCOC(=O)c1c(C)[nH]c(C(=O)OCc2csc(CC(=O)Nc3ccccc3C)n2)c1C	–	–	–	–	–	–	·
Cc1cccc(N2CC(C(=O)Nc3nnc(SCC(=O)NCC4CCCO4)s3)CC2=O)c1 (configuration not stated)	–	–	–	–	–	–	·
O=C1/C(=C/c2ccccc2)CCCc2ccccc21	–	–	–	–	–	–	·
CC(=O)Nc1ccc(NC(=O)c2ccc(C3SCC(=O)N3CCc3ccccc3)cc2)cc1 (configuration not stated)	–	–	–	–	–	–	·
CCC(O)(c1ccc(OC)cc1)C(CN1CCOCC1)c1ccccc1 (configuration not stated)	–	–	–	–	–	–	·
CCOC(=O)C1=C(C)N=c2s/c(=C3/C(=O)Nc4ccccc43)c(=O)n2C1c1ccc(C)cc1 (configuration not stated)	70	–	–	–	–	–	–
Nc1nc(NCc2ccccc2)nc(Nc2ccc(F)cc2)c1[N+](=O)[O-]	–	–	–	–	–	–	·
O=C(N/N=C/c1ccc(O)cc1)c1[nH]c2ccc(Br)cc2c1-c1ccccc1	67	–	58	–	–	–	56	Full FLuc ctr=92
COc1cc2c3nnc(-c4ccc(F)cc4)c-3cn(Cc3cccc(C)c3)c2cc1OC	96.5	–	–	100.2	–	-76.8	99.2	Full FLuc ctr=86.9
CCCOc1ccc(N2C(=O)CC(SC(=N)N3N=C(c4ccccc4)CC3c3ccccc3)C2=O)cc1 (configuration not stated)	60.3	–	–	–	–	–	–	Full FLuc ctr=76.7
CCC(=O)N1CCCC(C)(C(=O)Nc2nccc3ccccc23)C1 (configuration not stated)	·	–	–	–	–	–	·
O=C(NCc1ccccc1Cl)[C@H]1CCCN1C(=O)[C@H]1CCCN1C(=O)c1ccc(Cl)cc1	·	–	·	·	–	·	·
COc1cc(C(=O)Nc2nc(-c3cccs3)cs2)cc(OC)c1OC	76	–	–	–	–	–	–
CCCCOc1ccc(/C=C2/Sc3ccccc3C2=O)cc1	–	–	–	–	–	–	·
CC(/C=C(\NC(=O)c1ccccc1)C(=O)N=Nc1c(O)[nH]c2ccc(C)cc12)=C\c1ccccc1	64	–	53	53	–	–	47	Full FLuc ctr=82
COc1cc(OC)cc(C(=O)Nc2ccc(Nc3ccccc3)cc2)c1	–	–	–	–	–	–	·
O=C(Nc1cccc(Cl)c1)NC1CCN(C2CCCCC2)C1 (configuration not stated)	–	–	–	–	–	–	·
N/C(=N\c1nc2ccccc2o1)NC(=O)c1cccc(Br)c1	59	–	–	–	–	–	–
Oc1c(C(Nc2ccccn2)c2cccnc2)cc(Cl)c2cccnc12 (configuration not stated)	–	–	–	–	–	–	·
Oc1c(N=Nc2ccccn2)ccc2ccccc12	91	–	–	–	–	–	46	Full FLuc ctr=46
Cc1ccc(S(C)(=O)=O)cc1C(=O)OCC(=O)N1CCCC1=O	–	–	–	–	–	–	·
SMILES	Mdm2 MdmX PPI	ABHD5-PLIN5 inh	CF NFkB block	Peg3 prom inh	HIF-2a inh	KKLEB tox	Mdm2 MdmX conf	others
COC(=O)[C@@H]1CC[C@H](C)[C@@H](c2ccc(C)cc2)N1C(=O)c1ccc(/C=N/OC[C@@H](O)[C@H]2O[C@@H]3OC(C)(C)O[C@@H]3[C@H]2O)cc1	–	·	·	·	·	·	·
CCN1/C(=C/c2ccc3cccc(C)c3[n+]2CC)Sc2ccccc21	61.9	–	–	55.7	–	–	76.3	Full FLuc ctr=–
COc1cc2cc(CN(CCc3ccccc3C)C(=S)NCCCN3CCOCC3)c(=O)[nH]c2cc1OC	52	–	–	–	–	–	–
CC(=O)NCC1CCN(C(=O)C2CCC(=O)N(CCc3cccc(F)c3)C2)CC1 (configuration not stated)	–	–	–	–	–	–	·
O=C(Nc1nc(-c2ccccc2)cs1)C1CCCN(S(=O)(=O)c2ccccc2)C1 (configuration not stated)	78.0	–	–	–	–	–	65.2	Full FLuc ctr=78.7
Cc1ccc(OCCn2cnc3c(N)ncnc32)cc1	71.9	–	–	–	–	–	–
Cc1cccc(NS(=O)(=O)c2ccc(NC(=O)CN(c3cc([N+](=O)[O-])ccc3C)S(C)(=O)=O)cc2)c1	55	32	–	59	–	–	49	Full FLuc ctr=52
CC1(CCC(=O)N2CCCC(N3CCN(c4ccc(F)cc4)CC3)C2)CC1 (configuration not stated)	–	–	–	–	–	–	·
CC(C)c1cccc(C(C)C)c1OC(=O)[C@H]1OC(c2ccc(Br)cc2)=C[C@@H]1c1ccc(Br)cc1	60.6	–	–	–	–	–	–
Cc1nn(C)cc1C(=O)/C=C/c1ccc([N+](=O)[O-])cc1	–	–	–	–	–	–	·
CC(C)n1cc(/C=C2/NC(=O)N(c3cccc(Cl)c3)C2=O)c2ccccc21	62.2	–	–	–	–	–	65.3	Full FLuc ctr=43.1
O=C(Nc1ccc(Nc2ccccc2)cc1)c1cc([N+](=O)[O-])ccc1Cl	54	–	–	–	–	–	–
CC(=O)N(C(C)=O)c1ncc2c([nH]c3ccccc32)c1C#N	82	–	90	–	–	–	86	Full FLuc ctr=–
COCCCN1C(=O)C(CC(=O)NC2CCCC2)CC(C(=O)N(C(C)C)C(C)C)=C1C (configuration not stated)	·	–	–	–	–	–	·
COc1ccccc1C/C(N)=N/OC(=O)c1cccs1	50.5	–	–	–	–	–	–
Cc1cc(CN2CCC(n3nccc3NC(=O)c3ccccc3Cl)CC2)cc(C)c1O	–	–	–	–	–	–	·
CC(=O)N1CCN(C(=O)c2cc(=O)c3ccccc3o2)CC1	–	–	–	–	–	–	·
O=C1CCCC2=C1C1c3ccccc3C(=O)N1c1ccc(C(=O)c3ccccc3)cc1N2 (configuration not stated)	56	–	–	–	–	–	42	Full FLuc ctr=67
CCn1c2ccccc2c2cc(N)ccc21	–	–	–	–	–	–	·
C/C=C1\NC(=O)[C@H](C)NC(=O)[C@@H](NC(=O)[C@H](Cc2ccc(O)cc2)NC(=O)[C@@H](NC(=O)/C(C)=C/C)C(C)C)[C@@H](C)OC(=O)[C@H](CC(C)C)NC(=O)[C@@H](CCC(=O)O)NC1=O	·	–	–	–	–	–	·

Assay outcomes as filed in PubChem BioAssay.
